# Inconclusive results are not listed. The source made the active and inactive calls. The calls were made as follows: active = hit-call score of the fitted dose curve at least 0.9, where 1 is the maximum; inconclusive = response in the unintended direction; inactive = score below 0.9.
# Legend:
# [1] = target: Tyrosine-protein phosphatase non-receptor type 11 (Homo sapiens) (UniProt Q06124); assay: NVS_ENZ_hPTPN11: NovaScreen (NVS) Enzymatic Assay for human Protein Tyrosine Phosphatase Non-receptor Type 11 (PTPN11) (AID 2283202)
# Method in brief: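 Compounds first tested in duplicate at 25 uM; those reaching ~30% inhibition rerun in singleton concentration-response, top 50 uM. Phosphatase activity measured after 0.5 h by fluorescence with mobility-shift separation, relative to DMSO.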
# [2] = target: Tyrosine-protein phosphatase non-receptor type 12 (Homo sapiens) (UniProt Q05209); assay: NVS_ENZ_hPTPN12: NovaScreen (NVS) Enzymatic Assay for human Protein Tyrosine Phosphatase Non-receptor Type 12 (PTPN12) (AID 2283204)
# Protocol: (§1) NVS_ENZ_hPTPN12 is a biochemical, single-readout assay that uses extracted gene-proteins in a cell-free assay. Measurements were taken 1.33 hours after chemical dosing in a 384-well plate.NVS_ENZ_hPTPN12 is one of one assay component(s) measured or calculated from the NVS_ENZ_hPTPN12 assay. It is designed to make measurements of enzyme activity, a form of enzyme reporter, as detected with fluorescence intensity signals by Fluorescence and electrophoretic mobility shift technology.Data from the assay component NVS_ENZ_hPTPN12 was analyzed into 1 assay endpoint. This assay endpoint, NVS_ENZ_hPTPN12, was analyzed in the positive analysis fitting direction relative to DMSO as the negative control and baseline of activity. Using a type of enzyme reporter, loss-of-signal activity can be used to understand changes in the enzymatic activity as they relate to the gene PTPN12. Furthermore, this assay endpoint can be referred to as a primary readout, because this assay has produced multiple assay endpoints where this one serves a enzymatic activity function. To generalize the intended target to other relatable targets, this assay endpoint is annotated to the phosphatase intended target family, where the subfamily is non-receptor tyrosine phosphatase.
# (§2) Binding assays used specific radioligands (tritiated, iodinated) with non-radioactive competitive displacement ligands in agonist or antagonist protocols (as indicated) and various reference compounds and inhibitors to titrate specific binding to receptors and transporters. Most enzyme assays (CYPs, kinases, phosphatases, proteases, HDACs) used recombinant protein and specific substrates (fluorescence mostly, some colorimetric and radioactive) and inhibitors, followed by a biochemical separation of substrate and product. All assays for the biochemical HTS were initially run in duplicate at a single concentration (10 uM for CYP450 assays and 25 uM for all others). Assay-chemical combinations meeting a pre-defined threshold (e.g., 30% inhibition and other criteria defined below) were then run in singleton concentration-response format with maximum concentration of 20 uM for CYPs and 50 uM for all others. Each assay was run with positive and negative controls, and concurrent controls on every plate. The follow-up (secondary) screen tested active chemical-pairs in concentration series, as well as a few additional assays not tested in the primary screen, some selected negative inactives, and several cases re-run in the concentration series for confirmatory purposes.
# [3] = target: human Protein Tyrosine Phosphatase Non-receptor Type 2 (PTPN2), PTPN2 (gene 5771) (UniProt P17706); assay: NVS_ENZ_hPTPN2: NovaScreen (NVS) Enzymatic Assay for human Protein Tyrosine Phosphatase Non-receptor Type 2 (PTPN2) (AID 2283207)
# Method in brief: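 Activity measured as fluorescence after mobility-shift separation of substrate and product, 1 h after compound. Duplicate single-point 25 uM primary testing, concentration series for actives; inhibition scored as signal loss relative to DMSO baseline.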
# [4] = target: human Protein Tyrosine Phosphatase Non-receptor Type 4 (PTPN4), PTPN4 (gene 5775) (UniProt P29074); assay: NVS_ENZ_hPTPN4: NovaScreen (NVS) Enzymatic Assay for human Protein Tyrosine Phosphatase Non-receptor Type 4 (PTPN4) (AID 2283208)
# Protocol: as §1, with “NVS_ENZ_hPTPN4” for “NVS_ENZ_hPTPN12”, “gene-proteins from SF9” for “gene-proteins”, “plate.NVS_ENZ_hPTPN4” for “plate.NVS_ENZ_hPTPN12”, “NVS_ENZ_hPTPN4,” for “NVS_ENZ_hPTPN12,”, “PTPN4.” for “PTPN12.”, “phosphatase. […]” for “phosphatase.”
# [5] = target: human Protein Tyrosine Phosphatase Non-receptor Type 9 (PTPN9), PTPN9 (gene 5780) (UniProt P43378); assay: NVS_ENZ_hPTPN9: NovaScreen (NVS) Enzymatic Assay for human Protein Tyrosine Phosphatase Non-receptor Type 9 (PTPN9) (AID 2283209)
# Protocol: as §1, with “NVS_ENZ_hPTPN9” for “NVS_ENZ_hPTPN12”, “gene-proteins from SF9” for “gene-proteins”, “plate.NVS_ENZ_hPTPN9” for “plate.NVS_ENZ_hPTPN12”, “NVS_ENZ_hPTPN9,” for “NVS_ENZ_hPTPN12,”, “PTPN9.” for “PTPN12.”, “phosphatase. […]” for “phosphatase.”
# [6] = target: human Protein Tyrosine Phosphatase Receptor Type B (PTPRB), PTPRB (gene 5787) (UniProt P23467); assay: NVS_ENZ_hPTPRB: NovaScreen (NVS) Enzymatic Assay for human Protein Tyrosine Phosphatase Receptor Type B (PTPRB) (AID 2283211)
# Protocol: as §1, with “NVS_ENZ_hPTPRB” for “NVS_ENZ_hPTPN12”, “1 hour” for “1.33 hours”, “plate.NVS_ENZ_hPTPRB” for “plate.NVS_ENZ_hPTPN12”, “NVS_ENZ_hPTPRB,” for “NVS_ENZ_hPTPN12,”, “PTPRB.” for “PTPN12.”, “receptor” for “non-receptor”
# as §2, with “Assay-chemical combinations meeting a pre-defined threshold (e.g., 30% inhibition and other criteria defined below) were then run in singleton concentration-response format with maximum concentration of 20 uM for CYPs and 50 uM for all others.” left out
# [7] = target: human Protein Tyrosine Phosphatase Non-receptor Type 6 (PTPN6), PTPN6 (gene 5777) (UniProt P29350); assay: NVS_ENZ_hPTPN6: NovaScreen (NVS) Enzymatic Assay for human Protein Tyrosine Phosphatase Non-receptor Type 6 (PTPN6) (AID 2283210)
# Method in brief: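 Recombinant human PTPN6 from SF9 cells, enzyme activity followed by fluorescence after mobility-shift separation of substrate and product at 1.33 h. Chemicals first tested at a single 25 uM in duplicate, then confirmed across concentration series; loss of signal relative to DMSO.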
# [8] = target: Tyrosine-protein phosphatase non-receptor type 13 (Homo sapiens) (UniProt Q12923); assay: NVS_ENZ_hPTPN13: NovaScreen (NVS) Enzymatic Assay for human Protein Tyrosine Phosphatase Non-receptor Type 13 (PTPN13) (AID 2283205)
# Method in brief: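 Screened first at a single 25 uM in duplicate; compounds passing the threshold (e.g. 30% inhibition) were rerun in concentration series, top 50 uM. Recombinant enzyme, fluorescent substrate, mobility-shift separation, 0.5 h read. Data fitted as inhibition relative to DMSO.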
# [9] = target: Tyrosine-protein phosphatase non-receptor type 14 (Homo sapiens) (UniProt Q15678); assay: NVS_ENZ_hPTPN14: NovaScreen (NVS) Enzymatic Assay for human Protein Tyrosine Phosphatase Non-receptor Type 14 (PTPN14) (AID 2283206)
# Method in brief: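 Fluorescent substrate turnover by recombinant human PTPN14 was measured 0.5 h after compound addition, with substrate and product separated by mobility shift. Single-point screening at 25 uM, then concentration-response up to 50 uM for chemicals meeting threshold (e.g., 30% inhibition).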
# [10] = target: human Protein Tyrosine Phosphatase Receptor Type C (PTPRC), PTPRC (gene 5788) (UniProt P08575); assay: NVS_ENZ_hPTPRC: NovaScreen (NVS) Enzymatic Assay for human Protein Tyrosine Phosphatase Receptor Type C (PTPRC) (AID 2283212)
# Method in brief: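 Absorbance-based phosphatase activity of human PTPRC protein extracted from yeast was measured 1 h post-dosing. Compounds first tested at 25 uM in duplicate, then those passing threshold in singleton concentration series to 50 uM.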
# Sequence of human Protein Tyrosine Phosphatase Receptor Type C (PTPRC), PTPRC (gene 5788) (P08575 whole entry, looked up): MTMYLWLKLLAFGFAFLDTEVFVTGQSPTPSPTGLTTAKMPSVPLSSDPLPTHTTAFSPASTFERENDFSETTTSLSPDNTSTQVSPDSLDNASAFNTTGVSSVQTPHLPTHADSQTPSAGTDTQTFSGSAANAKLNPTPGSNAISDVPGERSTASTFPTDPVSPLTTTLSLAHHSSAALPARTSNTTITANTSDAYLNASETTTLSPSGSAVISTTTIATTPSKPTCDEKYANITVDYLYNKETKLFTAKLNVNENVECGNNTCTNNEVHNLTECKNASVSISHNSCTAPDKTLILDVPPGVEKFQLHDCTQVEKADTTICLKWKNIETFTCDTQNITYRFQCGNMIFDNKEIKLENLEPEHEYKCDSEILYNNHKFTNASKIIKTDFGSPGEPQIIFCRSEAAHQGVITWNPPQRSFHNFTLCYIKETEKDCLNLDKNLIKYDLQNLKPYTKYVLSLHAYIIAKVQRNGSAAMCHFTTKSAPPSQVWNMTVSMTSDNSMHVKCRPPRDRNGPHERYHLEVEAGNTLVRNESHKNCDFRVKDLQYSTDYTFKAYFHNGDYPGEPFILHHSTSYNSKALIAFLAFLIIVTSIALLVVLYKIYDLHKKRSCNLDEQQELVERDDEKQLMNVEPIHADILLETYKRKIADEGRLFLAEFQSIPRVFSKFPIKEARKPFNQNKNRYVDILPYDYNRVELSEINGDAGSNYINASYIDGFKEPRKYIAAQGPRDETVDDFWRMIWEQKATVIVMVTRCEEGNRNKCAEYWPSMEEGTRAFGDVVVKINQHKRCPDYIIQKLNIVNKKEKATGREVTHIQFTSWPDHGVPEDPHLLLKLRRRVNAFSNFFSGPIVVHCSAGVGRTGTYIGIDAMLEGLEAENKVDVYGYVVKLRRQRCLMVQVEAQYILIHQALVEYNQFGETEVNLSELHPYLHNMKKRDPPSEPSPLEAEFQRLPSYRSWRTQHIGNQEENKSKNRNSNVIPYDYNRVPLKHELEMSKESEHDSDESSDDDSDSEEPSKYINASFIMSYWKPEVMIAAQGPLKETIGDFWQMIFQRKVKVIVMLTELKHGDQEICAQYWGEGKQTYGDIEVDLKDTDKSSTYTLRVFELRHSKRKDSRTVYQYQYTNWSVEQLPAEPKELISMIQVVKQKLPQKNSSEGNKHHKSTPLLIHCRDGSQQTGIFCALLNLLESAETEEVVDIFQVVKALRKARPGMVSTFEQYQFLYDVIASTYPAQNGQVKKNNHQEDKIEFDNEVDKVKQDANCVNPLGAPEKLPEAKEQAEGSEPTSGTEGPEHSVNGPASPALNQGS
# Sequence of Tyrosine-protein phosphatase non-receptor type 11 (Homo sapiens) (Q06124 whole entry, looked up): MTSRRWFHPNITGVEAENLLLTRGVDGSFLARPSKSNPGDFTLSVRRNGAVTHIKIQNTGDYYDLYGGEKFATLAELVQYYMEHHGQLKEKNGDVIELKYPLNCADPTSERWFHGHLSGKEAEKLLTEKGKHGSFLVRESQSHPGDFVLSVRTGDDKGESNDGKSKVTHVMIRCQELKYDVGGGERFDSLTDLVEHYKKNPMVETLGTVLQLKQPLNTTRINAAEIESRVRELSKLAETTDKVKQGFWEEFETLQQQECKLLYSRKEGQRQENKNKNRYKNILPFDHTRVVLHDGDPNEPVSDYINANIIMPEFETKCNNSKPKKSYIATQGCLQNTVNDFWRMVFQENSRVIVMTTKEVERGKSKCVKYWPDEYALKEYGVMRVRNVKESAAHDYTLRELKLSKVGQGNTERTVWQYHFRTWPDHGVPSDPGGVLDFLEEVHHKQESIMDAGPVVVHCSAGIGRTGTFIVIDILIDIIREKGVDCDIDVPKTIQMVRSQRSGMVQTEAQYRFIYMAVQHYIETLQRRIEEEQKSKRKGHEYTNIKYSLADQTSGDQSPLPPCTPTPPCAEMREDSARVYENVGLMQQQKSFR
# Sequence of Tyrosine-protein phosphatase non-receptor type 12 (Homo sapiens) (Q05209 whole entry, looked up): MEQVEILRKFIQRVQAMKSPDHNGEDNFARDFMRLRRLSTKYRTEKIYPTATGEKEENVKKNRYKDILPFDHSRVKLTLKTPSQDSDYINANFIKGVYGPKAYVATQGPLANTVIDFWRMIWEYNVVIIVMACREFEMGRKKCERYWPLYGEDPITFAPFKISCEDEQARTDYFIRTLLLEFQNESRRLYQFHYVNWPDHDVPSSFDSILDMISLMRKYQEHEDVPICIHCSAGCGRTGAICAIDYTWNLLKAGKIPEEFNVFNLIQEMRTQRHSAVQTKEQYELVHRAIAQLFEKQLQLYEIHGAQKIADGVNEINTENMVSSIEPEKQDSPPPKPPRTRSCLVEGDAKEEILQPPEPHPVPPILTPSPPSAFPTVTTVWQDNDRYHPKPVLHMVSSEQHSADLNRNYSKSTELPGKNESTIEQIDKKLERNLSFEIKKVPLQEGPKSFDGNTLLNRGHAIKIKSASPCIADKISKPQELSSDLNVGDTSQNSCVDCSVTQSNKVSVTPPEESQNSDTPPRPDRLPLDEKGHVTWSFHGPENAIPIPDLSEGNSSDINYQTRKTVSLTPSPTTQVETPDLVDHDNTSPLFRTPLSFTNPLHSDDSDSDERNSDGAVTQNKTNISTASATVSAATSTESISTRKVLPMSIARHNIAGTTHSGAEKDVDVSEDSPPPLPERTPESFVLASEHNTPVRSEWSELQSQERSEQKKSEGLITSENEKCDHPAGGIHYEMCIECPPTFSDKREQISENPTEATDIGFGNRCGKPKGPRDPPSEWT
# Sequence of human Protein Tyrosine Phosphatase Non-receptor Type 2 (PTPN2), PTPN2 (gene 5771) (P17706 whole entry, looked up): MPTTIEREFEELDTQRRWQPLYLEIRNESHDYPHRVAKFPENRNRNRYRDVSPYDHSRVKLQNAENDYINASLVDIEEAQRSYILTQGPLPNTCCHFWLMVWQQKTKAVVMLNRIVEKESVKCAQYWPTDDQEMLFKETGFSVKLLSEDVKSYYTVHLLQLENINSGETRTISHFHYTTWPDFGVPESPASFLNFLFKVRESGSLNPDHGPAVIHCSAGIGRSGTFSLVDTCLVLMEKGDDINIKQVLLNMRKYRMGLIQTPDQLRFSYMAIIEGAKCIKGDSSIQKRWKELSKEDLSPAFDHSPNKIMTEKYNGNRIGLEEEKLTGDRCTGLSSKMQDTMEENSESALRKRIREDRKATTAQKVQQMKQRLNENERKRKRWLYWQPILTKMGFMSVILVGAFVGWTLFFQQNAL
# Sequence of human Protein Tyrosine Phosphatase Receptor Type B (PTPRB), PTPRB (gene 5787) (P23467 whole entry, looked up): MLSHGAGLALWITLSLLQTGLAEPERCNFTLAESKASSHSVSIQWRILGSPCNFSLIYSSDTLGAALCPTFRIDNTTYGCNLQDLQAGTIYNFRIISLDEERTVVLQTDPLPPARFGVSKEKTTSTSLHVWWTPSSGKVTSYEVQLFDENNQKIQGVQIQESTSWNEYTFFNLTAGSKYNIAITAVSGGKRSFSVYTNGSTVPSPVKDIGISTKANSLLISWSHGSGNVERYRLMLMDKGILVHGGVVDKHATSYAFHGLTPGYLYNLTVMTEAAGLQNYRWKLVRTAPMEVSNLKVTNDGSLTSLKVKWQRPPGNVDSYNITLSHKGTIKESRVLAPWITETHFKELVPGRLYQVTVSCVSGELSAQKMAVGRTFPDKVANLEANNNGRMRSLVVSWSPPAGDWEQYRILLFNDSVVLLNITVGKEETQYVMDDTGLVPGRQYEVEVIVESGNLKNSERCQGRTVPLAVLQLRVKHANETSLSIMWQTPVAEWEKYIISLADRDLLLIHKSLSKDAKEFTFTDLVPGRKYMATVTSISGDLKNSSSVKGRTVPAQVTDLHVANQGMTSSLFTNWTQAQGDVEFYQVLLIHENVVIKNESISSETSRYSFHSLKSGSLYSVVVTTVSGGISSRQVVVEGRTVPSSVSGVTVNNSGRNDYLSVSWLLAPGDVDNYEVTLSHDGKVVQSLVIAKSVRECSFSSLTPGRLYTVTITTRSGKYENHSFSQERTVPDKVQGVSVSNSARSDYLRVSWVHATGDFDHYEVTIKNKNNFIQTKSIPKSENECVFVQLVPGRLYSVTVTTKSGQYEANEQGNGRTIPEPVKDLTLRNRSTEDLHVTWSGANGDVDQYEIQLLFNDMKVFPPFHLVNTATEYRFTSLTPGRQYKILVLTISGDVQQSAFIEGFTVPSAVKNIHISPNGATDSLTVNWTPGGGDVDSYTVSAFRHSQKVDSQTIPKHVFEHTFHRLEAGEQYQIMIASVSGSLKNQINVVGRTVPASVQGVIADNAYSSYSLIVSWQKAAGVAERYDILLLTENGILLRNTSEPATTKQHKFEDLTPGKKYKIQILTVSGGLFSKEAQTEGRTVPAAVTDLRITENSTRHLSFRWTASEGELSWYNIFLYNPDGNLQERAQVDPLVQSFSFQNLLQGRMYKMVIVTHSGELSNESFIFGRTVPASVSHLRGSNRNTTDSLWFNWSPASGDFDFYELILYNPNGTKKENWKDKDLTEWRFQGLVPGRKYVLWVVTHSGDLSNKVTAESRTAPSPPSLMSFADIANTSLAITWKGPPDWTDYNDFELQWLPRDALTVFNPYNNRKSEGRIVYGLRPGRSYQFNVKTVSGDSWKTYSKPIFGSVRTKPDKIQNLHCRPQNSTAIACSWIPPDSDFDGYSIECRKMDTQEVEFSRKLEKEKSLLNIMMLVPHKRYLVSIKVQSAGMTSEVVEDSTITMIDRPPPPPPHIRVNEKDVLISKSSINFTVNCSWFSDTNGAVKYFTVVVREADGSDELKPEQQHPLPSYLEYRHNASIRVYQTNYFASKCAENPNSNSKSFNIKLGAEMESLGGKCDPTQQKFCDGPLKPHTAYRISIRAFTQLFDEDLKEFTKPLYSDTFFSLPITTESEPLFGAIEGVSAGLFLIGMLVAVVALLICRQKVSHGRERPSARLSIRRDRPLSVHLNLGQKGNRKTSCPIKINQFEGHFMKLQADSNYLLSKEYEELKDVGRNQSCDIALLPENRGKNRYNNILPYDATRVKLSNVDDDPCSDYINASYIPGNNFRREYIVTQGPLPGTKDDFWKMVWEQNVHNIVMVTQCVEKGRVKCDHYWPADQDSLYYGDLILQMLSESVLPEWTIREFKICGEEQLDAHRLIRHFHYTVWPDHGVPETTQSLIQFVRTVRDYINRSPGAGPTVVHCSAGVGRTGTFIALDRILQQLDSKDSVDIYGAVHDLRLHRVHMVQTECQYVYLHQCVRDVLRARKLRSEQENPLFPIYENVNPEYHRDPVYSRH
smiles,measurement,setting,value
N#Cc1cccnc1,outcome,[1],inactive
same,outcome,[2],inactive
same,outcome,[3],inactive
same,outcome,[4],inactive
same,outcome,[5],inactive
same,outcome,[6],inactive
O=C1c2ccccc2C(=O)C1C(=O)C(c1ccccc1)c1ccc(Cl)cc1 (stereo unspecified),AC50,[1],9.45 µM (active)
same,AC50,[2],20 µM (active)
same,AC50,[6],14.7 µM (active)
Oc1cc(Cl)c(Cl)cc1Cl,outcome,[7],inactive
CC(C)O.CC(C)O.OCCN(CCO)CCO.OCCN(CCO)CCO.[Ti],AC50,[1],13.6 µM (active)
same,AC50,[2],0.00439 µM (active)
same,AC50,[8],3.51 µM (active)
same,AC50,[9],0.00229 µM (active)
same,AC50,[3],0.00229 µM (active)
same,AC50,[6],0.00229 µM (active)
CCCCCCCCCCCCc1cccc(S(=O)(=O)O)c1,AC50,[1],22.5 µM (active)
same,AC50,[2],12.8 µM (active)
same,AC50,[8],22.7 µM (active)
same,AC50,[5],5.53 µM (active)
same,AC50,[6],19.2 µM (active)
same,AC50,[10],6.82 µM (active)
Clc1cccc(Cl)c1Cl,outcome,[2],inactive
COc1ccccc1N,AC50,[7],22.6 µM (active)
same,AC50,[10],17.5 µM (active)
O=C(CBr)c1ccc(O)cc1,outcome,[6],inactive
CN(C)C(=S)S,AC50,[10],7.44 µM (active)
CCCCCCCCCCCCOS(=O)(=O)O,outcome,[3],inactive
COc1nn(C(=O)NS(=O)(=O)c2ccccc2OC(F)(F)F)c(=O)n1C,AC50,[1],13.3 µM (active)
same,AC50,[2],5.64 µM (active)
same,AC50,[6],6.08 µM (active)
